Data on 14 molecules can be found in paper PMC5540273 (PLoS ONE, 2017).

Test systems include PRKCQ; PRKD1; PRKD2; PRKD3; PRKG1; PRKG2; PRKX; PRP4; QSK; RAF1; RET; RIOK1; RIOK2; RIOK3; RIPK1; RIPK2; RIPK4; RIPK5.
Holding throughout (conditions): concentration: 1 μM, replicates: in singlicate; n = 1
The next assay concerns T1, PRKR.
T1 construct: gene EIF2AK2

Another assay deals with T2, PYK2.
T2 construct: gene PTK2B
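Further: KINOMEscan kinase panel screen.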

Take `Cc1cc(-c2ccc3c(c2)CC[C@@H](N[C@@H](C)c2ccccc2)C3)cnc1N.Cl` [GW412617]: the “%Inh” value was 36% in the assay with PRKCQ; 18% in the assay with PRKD1; 21% in the assay with PRKD2; 0% in the assay with PRKD3; 9% in the assay on PRKG1; 0% in the assay on PRKG2. The “%Inh” value in the assay with PRKR was 0%; in the assay with PRKX, 12%; in the assay with PRP4, 0%; in the assay on PYK2 it was 12%; in the assay with QSK, 0%; in the assay with RAF1, 19%. Further, the “%Inh” value in the assay with RET is 0%; with RIOK1, 44%; with RIOK2, 85%; in the assay with RIOK3, 32%; with RIPK1, 50%; in the assay with RIPK2, 15%. The “%Inh” value in the assay with RIPK4 was found to be 13%; in the assay on RIPK5 it was 7%.

As to `NC(=O)c1nnc2ccccc2c1N`, the “%Inh” value is recorded as 3% in the assay with PRKCQ; 0% with PRKD1; 53% in the assay on PRKD2; 0% with PRKD3; 0% in the assay on PRKG1; 14% with PRKG2. Further, the “%Inh” value came out at 0% with PRKR; 1% in the assay with PRKX; 0% with PRP4; 12% in the assay with PYK2; 22% in the assay with QSK; 19% in the assay with RAF1. Also, the “%Inh” value in the assay on RET was 8%; with RIOK1, 64%; with RIOK2 it was 44%; in the assay with RIOK3, 57%; in the assay on RIPK1, 0%; in the assay on RIPK2, 0%. In addition, the entries for the “%Inh” value in the assay with RIPK4 and in the assay on RIPK5 were 45% and 0%, respectively.

Turning to `CCn1c(-c2ccccn2)nc2cnccc21` [SB-736398], the “%Inh” value in the assay with PRKCQ came out at 14%; in the assay on PRKD1, 0%; in the assay on PRKD2, 0%; in the assay with PRKD3, 1%; with PRKG1 it was 0%; in the assay with PRKG2 it was 3%. In addition, the “%Inh” value in the assay with PRKR is recorded as 0%; in the assay on PRKX it was 100%; with PRP4, 46%; in the assay with PYK2, 9%; in the assay with QSK, 0%; with RAF1, 18%. Further, the “%Inh” value was determined as 24% in the assay with RET; 4% in the assay on RIOK1; 0% in the assay on RIOK2; 0% in the assay on RIOK3; 0% in the assay on RIPK1; 0% in the assay with RIPK2. Also, the “%Inh” value in the assay on RIPK4 stood at 15%; with RIPK5, 0%.

For the molecule `CCCc1ccc(S(=O)(=O)NC2CCN(c3ccnc(Nc4ccc(F)cc4)n3)C2)cc1` (stereo not shown) [GSK1379715], the “%Inh” value with PRKCQ stood at 27%; in the assay with PRKD1, 1%; with PRKD2, 0%; in the assay with PRKD3 it was 0%; with PRKG1 it was 0%; in the assay on PRKG2, 0%. Besides, the “%Inh” value with PRKR is 0%; in the assay on PRKX, 1%; in the assay on PRP4, 20%; in the assay with PYK2 it was 0%; in the assay on QSK, 0%; in the assay on RAF1, 15%. Besides, the “%Inh” value in the assay on RET came out at 16%; with RIOK1, 3%; in the assay on RIOK2 it was 0%; in the assay with RIOK3, 0%; in the assay with RIPK1, 0%; in the assay on RIPK2, 0%. The results for the “%Inh” value with RIPK4 and with RIPK5 were 10% and 0%, respectively.

On to `COc1cc2nccc(Nc3ccc(NC(=O)c4ccc(C)cc4)c(O)c3)c2cc1OC.Cl` [GW440132], for which the “%Inh” value is 16% in the assay on PRKCQ; 0% with PRKD1; 0% in the assay on PRKD2; 0% in the assay with PRKD3; 0% in the assay on PRKG1; 0% with PRKG2. The “%Inh” value in the assay on PRKR was 0%; in the assay on PRKX, 18%; in the assay with PRP4, 2%; in the assay with PYK2, 12%; with QSK, 2%; with RAF1 it was 5%. In addition, the “%Inh” value in the assay with RET was determined as 49%; in the assay with RIOK1, 46%; in the assay with RIOK2 it was 13%; with RIOK3, 0%; in the assay on RIPK1, 4%; in the assay on RIPK2, 17%. The “%Inh” value in the assay with RIPK4 and in the assay with RIPK5 was 0% each time.

With `COc1ccccc1-c1ccc2c(NC(=O)C3CC3)n[nH]c2n1` [SB-711239], the “%Inh” value in the assay with PRKCQ was found to be 9%; in the assay with PRKD1 it was 0%; in the assay with PRKD2, 11%; in the assay with PRKD3, 30%; in the assay with PRKG1 it was 27%; in the assay with PRKG2, 22%. Besides, the “%Inh” value with PRKR came out at 7%; in the assay with PRKX, 25%; in the assay with PRP4, 53%; in the assay on PYK2, 0%; in the assay with QSK it was 16%; with RAF1 it was 38%. Further, the “%Inh” value came out at 11% in the assay on RET; 20% with RIOK1; 9% with RIOK2; 0% in the assay on RIOK3; 10% with RIPK1; 33% with RIPK2. For the same molecule, the “%Inh” value in the assay on RIPK4 and in the assay with RIPK5 was 0% throughout.

In the case of `CC(C)(C)c1ccc(C(=O)Nc2cn3cc(Cl)ccc3n2)cc1`, the “%Inh” value in the assay with PRKCQ is 18%; in the assay with PRKD1 it was 0%; in the assay on PRKD2, 0%; with PRKD3, 0%; in the assay on PRKG1, 0%; with PRKG2, 0%. The “%Inh” value was 0% in the assay on PRKR; 0% in the assay with PRKX; 0% with PRP4; 96.6% in the assay on PYK2; 3% in the assay on QSK; 0% in the assay on RAF1. For the same molecule, the “%Inh” value with RET worked out at 0%; with RIOK1, 25%; in the assay on RIOK2, 0%; in the assay with RIOK3 it was 0%; in the assay on RIPK1, 0%; in the assay on RIPK2, 5%. Moreover, the “%Inh” value in the assay with RIPK4 and in the assay on RIPK5 was 0% each time.

Regarding `O=C(Nc1ccccc1)Nc1cccc(Oc2ccc3nccn3n2)c1`, the “%Inh” value worked out at 10% with PRKCQ; 0% in the assay with PRKD1; 7% with PRKD2; 0% in the assay with PRKD3; 4% in the assay with PRKG1; 0% with PRKG2. Besides, the “%Inh” value with PRKR amounted to 0%; with PRKX, 0%; in the assay with PRP4, 26%; in the assay on PYK2 it was 60%; in the assay with QSK it was 0%; in the assay with RAF1, 21%. In addition, the “%Inh” value was 8% with RET; 48% with RIOK1; 0% in the assay on RIOK2; 15% with RIOK3; 2% with RIPK1; 0% in the assay on RIPK2. The “%Inh” value in the assay on RIPK4 and in the assay on RIPK5 was 0% in each case.

As to `COc1cc2ncnc(Nc3ccc4nc(-c5ccccc5)[nH]c4c3)c2cc1OC.Cl` [GW282450], the “%Inh” value is 11% in the assay with PRKCQ; 0% in the assay with PRKD1; 5% in the assay on PRKD2; 7% in the assay with PRKD3; 0% with PRKG1; 13% with PRKG2. In addition, the “%Inh” value with PRKR stood at 13%; in the assay on PRKX it was 5%; in the assay on PRP4, 10%; in the assay on PYK2, 7%; in the assay on QSK, 0%; in the assay with RAF1, 10%. Further, the “%Inh” value in the assay on RET turned out to be 33%; in the assay on RIOK1, 51%; in the assay on RIOK2 it was 11%; in the assay with RIOK3 it was 25%; in the assay with RIPK1, 18%; in the assay with RIPK2, 27%. The “%Inh” value in the assay with RIPK4 is listed as 1%; in the assay with RIPK5, 0%.

For the molecule `Cn1ccc2ncnc(Oc3ccc(NC(=O)Nc4ccccc4)cc3)c21`, the “%Inh” value in the assay with PRKCQ turned out to be 13%; with PRKD1, 0%; in the assay with PRKD2 it was 2%; in the assay with PRKD3, 0%; in the assay with PRKG1 it was 7%; in the assay on PRKG2 it was 31%. Moreover, the “%Inh” value with PRKR, in the assay with PRKX, with PRP4, in the assay with PYK2, in the assay with QSK and with RAF1 was 0% in each case. Also, the “%Inh” value in the assay with RET amounted to 17%; in the assay on RIOK1, 19%; in the assay with RIOK2, 12%; with RIOK3, 29%; with RIPK1, 5%; in the assay with RIPK2, 26%. For the same molecule, the “%Inh” value with RIPK4 and in the assay with RIPK5 was 0% each time.

As to `Cc1csc(-c2nc(Nc3ccncc3)c3ccccc3n2)n1` [GW869640], the “%Inh” value in the assay with PRKCQ is given as 5%; with PRKD1, 69%; in the assay on PRKD2, 78%; in the assay on PRKD3, 71%; with PRKG1, 2%; with PRKG2, 12%. The “%Inh” value in the assay with PRKR was 33%; with PRKX, 0%; in the assay on PRP4, 0%; in the assay on PYK2, 0%; in the assay on QSK, 35%; in the assay on RAF1, 0%. In addition, the “%Inh” value stood at 0% with RET; 38% with RIOK1; 39% in the assay on RIOK2; 1% with RIOK3; 0% in the assay with RIPK1; 52% with RIPK2. The “%Inh” value in the assay on RIPK4 came to 44%; with RIPK5 it was 34%.

For `O=C1NC(=O)C(N2CCc3ccccc32)=C1c1ccccc1Cl` [SB-373598], the “%Inh” value with PRKCQ is on record as 7%; in the assay with PRKD1 it was 12%; in the assay on PRKD2 it was 3%; in the assay with PRKD3, 0%; in the assay on PRKG1 it was 36%; in the assay with PRKG2, 12%. The “%Inh” value in the assay with PRKR stood at 5%; in the assay with PRKX it was 12%; with PRP4, 0%; in the assay with PYK2, 0%; with QSK, 4%; in the assay on RAF1, 25%. Besides, the “%Inh” value with RET was determined as 3%; in the assay with RIOK1, 19%; in the assay on RIOK2, 4%; in the assay on RIOK3 it was 1%; in the assay with RIPK1 it was 0%; with RIPK2 it was 10%. Further, the figures for the “%Inh” value with RIPK4 and with RIPK5 were 12% and 0%, respectively.

Regarding `CC(C)(C)c1ccc(C(=O)Nc2cn3cc(-c4cccnc4)ccc3n2)cc1`, the “%Inh” value with PRKCQ is on record as 22%; in the assay with PRKD1 it was 21%; in the assay with PRKD2, 14%; in the assay with PRKD3, 5%; in the assay with PRKG1, 7%; in the assay on PRKG2, 26%. The “%Inh” value with PRKR stood at 0%; in the assay on PRKX, 10%; with PRP4 it was 22%; in the assay on PYK2, 7%; with QSK, 0%; in the assay on RAF1, 0%. The “%Inh” value in the assay on RET is on record as 14%; in the assay with RIOK1, 34%; in the assay with RIOK2, 33%; in the assay with RIOK3 it was 9%; with RIPK1 it was 27%; in the assay with RIPK2 it was 26%. For the same molecule, the “%Inh” value in the assay on RIPK4 stood at 0%; in the assay with RIPK5, 17%.

On to `Cc1ccc(-c2cc(-c3c[nH]nc3-c3ccccn3)ccn2)cc1` [GW684088], for which the “%Inh” value in the assay on PRKCQ is given as 1%; in the assay with PRKD1 it was 68%; in the assay with PRKD2, 62%; in the assay with PRKD3, 69%; in the assay with PRKG1 it was 0%; in the assay with PRKG2, 16%. Further, the “%Inh” value in the assay on PRKR was found to be 24%; in the assay with PRKX, 21%; in the assay on PRP4, 27%; in the assay on PYK2, 16%; in the assay with QSK, 0%; with RAF1, 21%. The “%Inh” value in the assay with RET is 6%; with RIOK1, 18%; with RIOK2, 0%; in the assay with RIOK3 it was 3%; with RIPK1, 28%; with RIPK2 it was 27%. The figures for the “%Inh” value in the assay with RIPK4 and with RIPK5 were 0% and 3%, respectively.
